Most compounds without a hit are left out; they make up all but 3.4% or so of the library.
MEKK2 WT-MEK5: modulators of MEK5 binding to wildtype MEKK2, primary screen, biochemical, multiplex bead flow cytometry, Alexa488-MEK5. Mitogen-activated protein kinase kinase kinase 2 (Homo sapiens), Q9Y2U5. Alexa488-MEK5 binding to MEKK2 WT; actives lie on both sides. binding response (% of control), % at 10 µM. actives 1.1% (n = 290,000); in the data active = binding response below about 67% or above about 130%
MEKK3 PB1 HTS: modulators of MEKK3-MEK5 PB1 binding, primary screen, biochemical, wildtype MEKK3, multiplex bead flow cytometry, Alexa488-MEK5 | Mitogen-activated protein kinase kinase kinase 3 (Homo sapiens), Q99759 | bead-based flow cytometry, Alexa488-MEK5 binding to MEKK3; actives lie on both sides; 0 = blocked by unlabeled MEK5, 100 = vehicle | binding response (% of control), % at 10 µM | actives 1.4% (n = 290,000) | AID 1529, 2009;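 active = binding response more than 3 SD above or below the average of its plate-row segment, actives on both sides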;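 also: Alexa488 bead fluorescence after subtracting the streptavidin-only scavenger bead signal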
TMEM16A inh: TMEM16A chloride channel inhibitors, primary screen, cell-based, HTS; actives 1.2% (n = 310,000); normalized B-score (activity score, 25-100; higher = stronger inhibition) at 10 µM; HEK293 TMEM16A/YFP iodide influx fluorescence, ionomycin; AID 588511, 2011; Anoctamin-1 (Mus musculus), Q8BHY3;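 active = ratio plate-corrected score three or more library SD toward inhibition, starting fluorescence score within five deviations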;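 also: score derived from kinetic fluorescence span divided by baseline fluorescence per well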
MEKK2mut PB1 HTS: MEK5 binding signal on mutant MEKK2 PB1, primary screen, biochemical, multiplex bead flow cytometry, Alexa488-MEK5; percent response, % at 10 µM; AID 1530, 2009; actives 0.35% (n = 290,000); Alexa488-MEK5 binding to MEKK2 mutant; in the data active = percent response above about 24%, passing the limit was not always enough
NTR1 ag: agonists of human NTR1, primary screen, imaging, U2OS cells, beta-arrestin-GFP, high content; Neurotensin receptor type 1 (Homo sapiens), P30989; NTR1-U2OS beta-arrestin-GFP spot imaging, agonist mode; activation, % at 20 µM; actives 0.17% (n = 330,000); AID 493036, 2011;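 active = activation at or above 40% of the spot to cytoplasm intensity ratio, with at least 20 cells analyzed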;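 also: 0% = DMSO without peptide and 100% = 100 nM NTR1 peptide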
Target sequence (P30989 whole entry, looked up): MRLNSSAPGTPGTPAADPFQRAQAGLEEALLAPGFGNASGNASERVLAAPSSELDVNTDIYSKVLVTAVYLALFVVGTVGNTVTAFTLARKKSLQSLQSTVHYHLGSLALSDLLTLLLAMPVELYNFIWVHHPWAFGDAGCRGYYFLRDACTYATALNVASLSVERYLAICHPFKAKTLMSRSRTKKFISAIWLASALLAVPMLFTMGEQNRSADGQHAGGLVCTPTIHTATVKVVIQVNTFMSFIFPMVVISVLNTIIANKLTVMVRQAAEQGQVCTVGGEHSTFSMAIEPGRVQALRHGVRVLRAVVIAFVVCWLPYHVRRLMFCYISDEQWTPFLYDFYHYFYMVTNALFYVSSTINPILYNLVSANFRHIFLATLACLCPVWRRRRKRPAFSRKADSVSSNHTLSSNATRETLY
TMEM16A act: TMEM16A chloride channel activators or potentiators, primary screen, cell-based, HTS; Anoctamin-1 (Mus musculus), Q8BHY3; HEK293 TMEM16A/YFP-H148Q/I152L, iodide quench fluorescence; active compounds read low; B-score at 10 µM; actives 0.3% (n = 340,000); AID 623877, 2012;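 active = fluorescence-ratio B-score plate-corrected deviation score at least 3 library SD below zero, with starting fluorescence score within 5 deviations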;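 also: channel opened by trigger with iodide after compound preincubation; score built on the fluorescence ratio of max minus min over baseline; more negative score means more quench and so TMEM16A activation or potentiation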
MEKK2wt confirm: modulators of MEK5 binding to wildtype MEKK2, confirmation, biochemical, single concentration, multiplex bead flow cytometry; Alexa488-MEK5 binding to MEKK2 WT; actives lie on both sides; binding response (% of control), % at 10 µM; shares compounds with MEKK3 PB1 HTS; actives 2.4% (n = 5,900); AID 1892, 2009; in the data active = binding response below about 16% or above about 210%; inactive = in between
MEKK2mut-MEK5: mutant MEKK2 PB1-MEK5 binding signal retest – biochemical, single concentration, multiplex bead flow cytometry, confirmation; shares compounds with MEKK3 PB1 HTS; Alexa488-MEK5 binding to MEKK2 mutant; actives 2% (n = 5,900); percent response, % at 10 µM; in the data active = percent response mostly above about 71%, no sharp cut-off; inactive = mostly below about 38%;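 also: higher means compound restores mutant binding toward wildtype level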
MEKK3-MEK5 inh: MEKK3 wild-type PB1 binding to MEK5, inhibitors, confirmation, biochemical, bead multiplex flow cytometry, single concentration, wildtype; actives 1.8% (n = 5,900); Alexa488-MEK5 binding to MEKK3; active compounds read low; binding response (% of control), % at 10 µM; AID 1894, 2009; shares compounds with MEKK3 PB1 HTS;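 active = binding response below 72% of control, or above a set upper limit, though filed actives all read lower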;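 also: 100% = DMSO only wells and 0% = binding blocked by excess unlabeled MEK5; lower values mean stronger disruption of MEK5 binding to MEKK3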
Numbers without * were called inactive; i = inactive; . = no result shown; [ ] = dose if it differs, or a comment.

SMILES	MEKK2 WT-MEK5	MEKK3 PB1 HTS	TMEM16A inh	MEKK2mut PB1 HTS	NTR1 ag	TMEM16A act	MEKK2wt confirm	MEKK2mut-MEK5	MEKK3-MEK5 inh
CC(C)CN(C(=O)c1cccc([N+](=O)[O-])c1)c1c(N)n(CC(C)C)c(=O)[nH]c1=O	97	98	i	3	-1	i	.	.	.
CSc1nc(C)c(C(=O)Nc2ccccc2)c(-c2ccco2)c1C#N	16*[inhibitor]	27*[inhibitor]	i	-16	4	i	98	-1	102
O=C(Nc1ccc(S(=O)(=O)NCCc2ccccc2)cc1)c1ccco1	84	79	i	-4	-1	i	.	.	.
O=S(=O)(Nc1nc2ccccc2nc1NCC1CCCO1)c1ccccc1 (stereo unspecified)	70	53*[inhibitor]	i	-25	1	i	94	-7	96
CCOc1ccccc1NC(=O)CSc1nc2nc(-c3cccs3)cc(C(F)(F)F)c2c(=O)[nH]1	59*[inhibitor]	73*[inhibitor]	100*	-30	9	i	94	-8	98
CCOc1ccc(C(=O)NNC2CC(=O)N(CCc3ccccc3)C2=O)cc1OC (stereo unspecified)	0.0*[inhibitor]	0.0*[inhibitor]	i	-5	2	i	102	0	104
O=S(=O)(Nc1cccnc1Cl)c1ccc(-c2ccccc2)cc1	93	94	i	-5	0	i	.	.	.
Cc1cc(C(=O)Nc2ncn[nH]2)ccc1[N+](=O)[O-]	91	73*[inhibitor]	i	-1	0	i	109	7	105
CCC(C)NC(=O)C(Cc1ccccc1)NS(=O)(=O)c1ccc2c(c1)oc(=O)n2C (stereo unspecified)	100	99	i	1	0	i	.	.	.
Cc1noc(C)c1COc1ccccc1C(=O)NC(C)c1ccc(F)cc1 (stereo unspecified)	.	.	.	.	.	i	.	.	.
CN(C)CCn1nnc2c(=O)oc3ccccc3c21	.	56*[inhibitor]	i	-32	0	i	101	1	102
Cc1ccc(S(=O)(=O)N2[C@@H](c3ccccc3F)C(C(=O)O)=CC[C@H]2c2ccc3c(c2)OCO3)cc1	.	.	i	.	2	i	.	.	.
Cc1ccc(-c2nn(-c3cc(N4CCNCC4)ccc3[N+](=O)[O-])c(=O)c3ccccc23)cc1	145*	99	i	15	5	i	153	30	109
CC(=O)CC1=NC(C)(C)Cc2ccccc21	102	102	i	-2	1	i	.	.	.
N#CCSc1ccccc1NC(=O)COC(=O)CCNC(=O)c1ccc([N+](=O)[O-])cc1	.	.	.	.	0	i	.	.	.
O=S(=O)(NC1CC2CCC1C2)c1ccc2c(c1)OCCO2 (stereo unspecified)	3.0*[inhibitor]	2.0*[inhibitor]	i	-26	-2	i	96	1	102
Cc1ccc(S(=O)(=O)c2cc(OC(=O)c3ccco3)ccc2OC(=O)c2ccco2)cc1	101	128*	i	-1	0	i	96	-8	104
CCn1cc(CNC(=O)CSc2nc(-c3ccc(OC)c(OC)c3)cc(C(F)(F)F)n2)c(C)n1	95	91	i	-1	-1	i	.	.	.
O=C(NC1CCCCC1)C1CCCN(S(=O)(=O)c2cccc3cccnc23)C1 (stereo unspecified)	115	129*	i	27	1	i	106	6	104
CCN(CC)CCCN(C(=O)c1ccccc1F)c1nc(-c2ccc(OC)cc2)cs1	156*	104	i	21	2	i	150	27	107
Cc1cccc(OCC(=O)Nc2ccc3c(c2)OCO3)c1C	2.0*[inhibitor]	2.0*[inhibitor]	i	-15	-1	i	95	-10	99
CC(C)[C@H]1CN=C2N(C[C@H](C)NC(=O)CCC3CCCCC3)[C@H](Cc3ccc(O)cc3)CN21	112	112	i	11	3	i	.	.	.
O=C(CN1C(=O)COc2ccc(S(=O)(=O)N3CCCCC3)cc21)NCc1ccc(Cl)cc1	101	102	i	2	2	i	.	.	.
C#CCOCCOCCOCCNc1nc(N2CCN(C(=O)[C@H](Cc3cc4ccccc4[nH]3)n3cc([C@@H](N)C(C)CC)nn3)CC2)nc(N2CCN(C(=O)[C@H](Cc3cc4ccccc4[nH]3)n3cc([C@@H](N)CC(C)C)nn3)CC2)n1 (stereo partly specified)	205*	99	i	13	0	.	249*	76*	109
Oc1ccc2ccc3[nH]cnc3c2c1	45*[inhibitor]	39*[inhibitor]	i	5	-1	i	95	-3	99
SMILES	MEKK2 WT-MEK5	MEKK3 PB1 HTS	TMEM16A inh	MEKK2mut PB1 HTS	NTR1 ag	TMEM16A act	MEKK2wt confirm	MEKK2mut-MEK5	MEKK3-MEK5 inh
C=CCNC(=S)N/N=C1\CCS(=O)(=O)c2ccccc21	100	94	i	-8	0	i	.	.	.
CCOC(=O)/C=C/c1ccccc1S(=O)(=O)NC(C)(C)C	105	102	i	6	-1	i	.	.	.
CCN(CC)C(=O)CC(c1ccc(OC)cc1)c1c(OC)cc(OC)c2ccc(=O)oc12 (stereo unspecified)	145*	117	i	4	2	i	102	2	100
O=C(Nc1ccc(N2C(=O)C3CCCCC3C2=O)cc1Cl)c1cccs1 (stereo unspecified)	91	90	i	-3	0	i	.	.	.
CC(=O)Nc1cccc(C(=O)/C=C/c2ccc(/C=C/C(=O)c3cccc(NC(C)=O)c3)cc2)c1	106	99	i	1	11	.	.	.	.
C=CCN1C(=O)/C(=C/c2ccc(-c3ccc(F)cc3)o2)SC1=S	18*[inhibitor]	49*[inhibitor]	i	-10	2	i	26	-32	62*
CC(C)NC(=O)C1CCN(C(=O)N(C)C)CC1	-3.0*[inhibitor]	1.0*[inhibitor]	i	-20	0	i	97	-2	98
O=C1C=C(c2ccc(Cl)c(C(F)(F)F)c2)C[C@@H](c2ccc(Cl)cc2)C1	.	.	.	.	1	i	.	.	.
C=CCNC(=S)NNc1nc2c(c(=O)[nH]1)C1(CCCC1)Cc1ccccc1-2	108	142*	i	0	7	i	102	-3	102
